Measurements from the supplement of paper PMC8975748.
Where a name gives a salt, the structure may show the parent alone. ± gives the standard deviation of the averaged measurements.

Experiments:
[1] = test system: Saccharomyces cerevisiae BY4741 SeMeCo community; test: mean cell size (pixel area) (pixels); higher = larger cells; conditions: 10 µM; 24 h; SM minimal medium
Procedure, shortened: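 Mean cell pixel area per well was measured in a four-plasmid fluorescent community of Saccharomyces cerevisiae BY4741, where every plasmid complements one auxotrophy and carries a fluorescent marker. Cells from an overnight preculture at OD600 = 1.0 were diluted to OD600 = 0.3 and dispensed at 70 µl into 384-well plates acoustically predosed with drug to a final 10 µM in SM medium. Incubation lasted 24 h, followed by paraformaldehyde fixation, automated confocal imaging and analysis in Harmony. Reported figures are averaged over 3 replicates. Same SeMeCo high-content imaging drug screen: Selleck FDA-approved drugs at 10 µM, 24 h in SM medium, 384-well plates, 3 replicates.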

[2] = test system: Saccharomyces cerevisiae BY4741 SeMeCo community; test: z-score of prototroph abundance vs DMSO median; higher = larger share of this subpopulation than in DMSO controls; conditions: 10 µM; 24 h; SM minimal medium; subpopulation (auxotrophy): Prototroph
Procedure, shortened: (§1)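 Cells of a Saccharomyces cerevisiae BY4741 community, carrying four plasmids that each restored one auxotrophy and encoded a distinct fluorescent protein, were pre-grown overnight to OD600 1.0 and diluted to 0.3. A 70 µl volume was added to 384-well plates acoustically predosed with library drugs (10 µM final) and grown 24 h in minimal SM medium. After paraformaldehyde fixation, automated confocal microscopy was used, with single-auxotroph fluorescent strains for thresholds and autofluorescence correction. The abundance of each subpopulation was scored as a z-score against the vehicle-well median.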

[3] = test system: Saccharomyces cerevisiae BY4741 SeMeCo community; test: z-score of subpopulation abundance vs DMSO median, subpopulation auxotrophic for M; higher = larger share of this subpopulation than in DMSO controls; conditions: 10 µM; 24 h; SM minimal medium; subpopulation (auxotrophy): M
Procedure, shortened: as §1

[4] = test system: Saccharomyces cerevisiae BY4741 SeMeCo community; test: z-score of subpopulation abundance vs DMSO median, subpopulation auxotrophic for L; higher = larger share of this subpopulation than in DMSO controls; conditions: 10 µM; 24 h; SM minimal medium; subpopulation (auxotrophy): L
Procedure, shortened: as §1

[5] = test system: Saccharomyces cerevisiae BY4741 SeMeCo community; test: z-score of subpopulation abundance vs DMSO median, subpopulation auxotrophic for U; higher = larger share of this subpopulation than in DMSO controls; conditions: 10 µM; 24 h; SM minimal medium; subpopulation (auxotrophy): U
Procedure, shortened: as §1

[6] = test system: Saccharomyces cerevisiae BY4741 SeMeCo community; test: z-score of subpopulation abundance vs DMSO median, subpopulation auxotrophic for H; higher = larger share of this subpopulation than in DMSO controls; conditions: 10 µM; 24 h; SM minimal medium; subpopulation (auxotrophy): H
Procedure, shortened: as §1

[7] = test system: Saccharomyces cerevisiae BY4741 SeMeCo community; test: z-score of subpopulation abundance vs DMSO median, subpopulation auxotrophic for LU; higher = larger share of this subpopulation than in DMSO controls; conditions: 10 µM; 24 h; SM minimal medium; subpopulation (auxotrophy): LU
Procedure, shortened: as §1

[8] = test system: Saccharomyces cerevisiae BY4741 SeMeCo community; test: z-score of subpopulation abundance vs DMSO median, subpopulation auxotrophic for LM; higher = larger share of this subpopulation than in DMSO controls; conditions: 10 µM; 24 h; SM minimal medium; subpopulation (auxotrophy): LM
Procedure, shortened: as §1

[9] = test system: Saccharomyces cerevisiae BY4741 SeMeCo community; test: z-score of subpopulation abundance vs DMSO median, subpopulation auxotrophic for HM; higher = larger share of this subpopulation than in DMSO controls; conditions: 10 µM; 24 h; SM minimal medium; subpopulation (auxotrophy): HM
Procedure, shortened: as §1

[10] = test system: Saccharomyces cerevisiae BY4741 SeMeCo community; test: z-score of subpopulation abundance vs DMSO median, subpopulation auxotrophic for HU; higher = larger share of this subpopulation than in DMSO controls; conditions: 10 µM; 24 h; SM minimal medium; subpopulation (auxotrophy): HU
Procedure, shortened: as §1

[11] = test system: Saccharomyces cerevisiae BY4741 SeMeCo community; test: z-score of subpopulation abundance vs DMSO median, subpopulation auxotrophic for UM; higher = larger share of this subpopulation than in DMSO controls; conditions: 10 µM; 24 h; SM minimal medium; subpopulation (auxotrophy): UM
Procedure, shortened: as §1

[12] = test system: Saccharomyces cerevisiae BY4741 SeMeCo community; test: z-score of subpopulation abundance vs DMSO median, subpopulation auxotrophic for HL; higher = larger share of this subpopulation than in DMSO controls; conditions: 10 µM; 24 h; SM minimal medium; subpopulation (auxotrophy): HL
Procedure, shortened: as §1

[13] = test system: Saccharomyces cerevisiae BY4741 SeMeCo community; test: z-score of subpopulation abundance vs DMSO median, subpopulation auxotrophic for HLU; higher = larger share of this subpopulation than in DMSO controls; conditions: 10 µM; 24 h; SM minimal medium; subpopulation (auxotrophy): HLU
Procedure, shortened: as §1

[14] = test system: Saccharomyces cerevisiae BY4741 SeMeCo community; test: z-score of subpopulation abundance vs DMSO median, subpopulation auxotrophic for HLM; higher = larger share of this subpopulation than in DMSO controls; conditions: 10 µM; 24 h; SM minimal medium; subpopulation (auxotrophy): HLM
Procedure, shortened: as §1

[15] = test system: Saccharomyces cerevisiae BY4741 SeMeCo community; test: z-score of subpopulation abundance vs DMSO median, subpopulation auxotrophic for HUM; higher = larger share of this subpopulation than in DMSO controls; conditions: 10 µM; 24 h; SM minimal medium; subpopulation (auxotrophy): HUM
Procedure, shortened: as §1

[16] = test system: Saccharomyces cerevisiae BY4741 SeMeCo community; test: z-score of subpopulation abundance vs DMSO median, subpopulation auxotrophic for LUM; higher = larger share of this subpopulation than in DMSO controls; conditions: 10 µM; 24 h; SM minimal medium; subpopulation (auxotrophy): LUM
Procedure, shortened: as §1

[17] = test system: Saccharomyces cerevisiae BY4741 SeMeCo community; test: z-score of subpopulation abundance vs DMSO median, subpopulation auxotrophic for HLUM; higher = larger share of this subpopulation than in DMSO controls; conditions: 10 µM; 24 h; SM minimal medium; subpopulation (auxotrophy): HLUM
Procedure, shortened: as §1

Row | SMILES | mean cell size [1] | z-score of prototroph abundance [2] | z-score of subpopulation abundance [3] | z-score of subpopulation abundance [4] | z-score of subpopulation abundance [5] | z-score of subpopulation abundance [6] | z-score of subpopulation abundance [7] | z-score of subpopulation abundance [8] | z-score of subpopulation abundance [9] | z-score of subpopulation abundance [10] | z-score of subpopulation abundance [11] | z-score of subpopulation abundance [12] | z-score of subpopulation abundance [13] | z-score of subpopulation abundance [14] | z-score of subpopulation abundance [15] | z-score of subpopulation abundance [16] | z-score of subpopulation abundance [17]
1 | O=C(O)CCCCCCCC(=O)O [Azelaic acid] | 12.4 ± 0.2 | -0.32 | 0.44 | -0.32 | 0.62 | 0.43 | 1.26 | 0.3 | -0.04 | 0.63 | -0.2 | -0.5 | 0.77 | -0.07 | 0.47 | -0.32 | 1.13
2 | N=C(N)NC(=O)c1nc(Cl)c(N)nc1N [Amiloride HCl] | 12.59 ± 0.11 |  | 1.46 | 1.94 | -1.58 | 0.83 | -0.38 | 3.94 | 1.25 | -2.41 | -1.89 | 1.51 | -0.5 | 3.24 | -1.69 | 0.19 | 0.53
3 | CC(C)(C)C(=O)OCOC(=O)[C@@H]1N2C(=O)[C@@H](/N=C/N3CCCCCC3)[C@H]2SC1(C)C [Pivmecillinam hydrochloride] | 12.3 ± 0.13 | -0.55 | -0.74 | 0.41 | 0.34 | 0.1 | 0.57 | -0.18 | -0.25 | -0.03 | -0.01 | 0.29 | -0.02 | -0.52 | -0.16 | -0.28 | -0.19
4 | Cc1cc(-n2c(=O)[nH]c(=O)n(C)c2=O)ccc1Oc1ccc(SC(F)(F)F)cc1 [Toltrazuril] | 12.53 ± 0.12 | 0.02 | -0.11 | -0.15 | -0.51 | 0.2 | -0.65 | -0.18 | 0.1 | 0.29 | -0.14 |  | 0 | -0.31 | -0.45 | -0.13 | 0.28
5 | CCOC(=O)C1=C[C@]2(CC)CCCN3CCc4c(n1c1ccccc41)[C@@H]32 [Vinpocetine] | 12.3 ± 0.23 |  | 2.07 | 0.01 | 0.11 | -0.46 | 0.81 | 0.73 | 0.55 | -0.02 | 1.1 | 0.11 | -0.1 | 0.39 | 0.65 | 0.25 | 0.54
6 | C#CCC(Cc1cnc2nc(N)nc(N)c2n1)c1ccc(C(=O)N[C@@H](CCC(=O)O)C(=O)O)cc1 (some centres not stated) [Pralatrexate] | 14.4 ± 0.34 |  | 2.68 | 3.17 | -4.47 | 3.97 | -3.34 | 3.24 | 5.98 | -3.79 | -5.43 | 4.02 | 0.5 | 4.47 | -2.23 | -1.33 | 1.08
7 | CCCCOc1ccc(CC(=O)NO)cc1 [Bufexamac] | 12.53 ± 0.12 |  | -0.94 | -1.49 | 0.85 | -0.53 | -0.51 | -1.36 | -0.9 | 0.4 | -0.32 | -0.85 | -0.71 | -1.19 | -1.13 | -0.9 | -1.25
8 | N#C/C(=C1/SC[C@@H](c2ccc(Cl)cc2Cl)S1)n1ccnc1 [Luliconazole] | 12 ± 0.31 | -8.67 | -2.68 | -1.35 | -0.31 | 18.4 | 0.85 | 1.33 | 7.54 | 10.5 | 11.7 | 4.75 | 5.26 | 16.8 | 10.6 | 4.52 | 11.1
9 | C[C@H]1COc2c(N3CCN(C)CC3)c(F)cc3c(=O)c(C(=O)O)cn1c23 [Levofloxacin] | 12.4 ± 0.19 | 1.06 | 0 | -0.45 | -0.46 | -0.42 | -0.77 | -0.53 | -0.49 | -0.62 | -0.89 |  | -0.56 | -1.03 | -0.88 | -1.11 | -0.96
10 | CC(C)c1c(C(=O)Nc2ccccc2)c(-c2ccccc2)c(-c2ccc(F)cc2)n1CC[C@@H](O)C[C@@H](O)CC(=O)O [Atorvastatin] | 11.1 ± 0.15 | -2.62 | -2.26 | 1.5 | 0.32 | 6.46 | 1.58 | -0.19 | 2.44 | 2.62 | 1.48 | 5.39 | 1.73 | 1.21 | 2.1 | 0.92 | 0.49
11 | CO/N=C(\C(=O)N[C@@H]1C(=O)N2C(C(=O)O)=C(Cn3ccc(=N)n3CCO)CS[C@H]12)c1csc(N)n1 [Cefoselis Sulfate] | 12.3 ± 0.24 | 0.34 | 1.45 | -1.67 | 0.03 | -1.31 | -0.98 | -0.08 | -0.32 | -0.72 | 0.03 | -1.68 | -0.33 | -1.24 | 0.02 | -0.44 | -0.64
12 | CN1CCCN=C1/C=C/c1cccc(O)c1 [Oxantel Pamoate] | 12.6 ± 0.29 | 1.15 | 1.17 | -0.58 | -1.1 | 0.29 | -0.45 | -0.51 | -0.6 | -0.96 | -1.73 | -0.28 | -0.35 | -0.2 | -1.13 | -1.13 | -0.41
13 | O=S1(=O)CCN(CN2CCS(=O)(=O)NC2)CN1 [Taurolidine] | 12.5 ± 0.25 | 0.42 | -0.34 | -0.57 | 0.64 | -0.57 | 0.35 | -0.78 | -1.08 | 0.18 | 0.3 | -1.35 | -0.43 | -0.64 | -0.52 | -0.43 | -0.55
14 | CC1(C)[C@H](C(=O)O)N2C(=O)C[C@H]2S1(=O)=O [Sulbactam sodium] | 12.54 ± 0.013 | -0.92 | 0.51 | -0.23 | 1.59 | -0.33 | 0.63 | -0.08 | 0.23 | 1.1 | 1.22 | 0.14 | 0.64 | -0.2 | 1.25 | 0.21 | 0.51
